± gives the standard deviation of the averaged measurements.
What was measured:
Assay in all cases: promoter activity interaction Z-score (Lux/OD deviation from empty-vector control); higher = stronger promoter induction by the compound
[1] = tested on: E. coli BW25113 robp lux reporter
Outline: (§1)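 Four 1:2 dilutions of each compound were tested in biological duplicates on E. coli BW25113 carrying low-copy luxCDABE promoter reporters, either wild type or deleted for one of three genes. Cultures of 40 µl LB Lennox in 384-well plates were kept at 37°C and read for OD600 and luminescence every 30 min for 12 h. Integration windows were 0–8 h for wild type and 1–9 h for deletion strains, and wells under 10% of the median growth value were discarded. The score is a Z-transformed residual of growth-normalised luminescence relative to a control fit.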

[2] = tested on: E. coli BW25113 soxSp lux reporter
Outline: as §1

[3] = tested on: E. coli BW25113 tolCp lux reporter
Outline: as §1

[4] = 0.062 µg/ml, genetic background: wild type
[5] = 0.062 µg/ml, genetic background: ΔmarA
[6] = 0.062 µg/ml, genetic background: Δrob
[7] = 0.062 µg/ml, genetic background: ΔsoxS
[8] = 0.12 µg/ml, genetic background: wild type
[9] = 0.12 µg/ml, genetic background: ΔmarA
[10] = 0.12 µg/ml, genetic background: Δrob
[11] = 0.12 µg/ml, genetic background: ΔsoxS
[12] = 0.25 µg/ml, genetic background: wild type
[13] = 0.25 µg/ml, genetic background: ΔmarA
[14] = 0.25 µg/ml, genetic background: Δrob
[15] = 0.25 µg/ml, genetic background: ΔsoxS
[16] = 0.49 µg/ml, genetic background: wild type
[17] = 0.49 µg/ml, genetic background: ΔmarA
[18] = 0.49 µg/ml, genetic background: Δrob
[19] = 0.49 µg/ml, genetic background: ΔsoxS

## CN(C)c1ccc(O)c2c1C[C@H]1C[C@H]3[C@H](N(C)C)C(O)=C(C(N)=O)C(=O)[C@@]3(O)C(O)=C1C2=O [Minocycline]
[1]; [4]
  promoter activity interaction Z-score: -0.379 ± 0.35
[1]; [5]
  promoter activity interaction Z-score: -0.0848 ± 0.76
[1]; [6]
  promoter activity interaction Z-score: 0.746 ± 0.51
[1]; [7]
  promoter activity interaction Z-score: -0.6221 ± 0.0048
[1]; [8]
  promoter activity interaction Z-score: 0.195 ± 0.02
[1]; [9]
  promoter activity interaction Z-score: 0.369 ± 0.11
[1]; [10]
  promoter activity interaction Z-score: 0.83 ± 0.12
[1]; [11]
  promoter activity interaction Z-score: 0.357 ± 0.091
[1]; [12]
  promoter activity interaction Z-score: 0.736 ± 1.1
[1]; [13]
  promoter activity interaction Z-score: 0.349 ± 0.033
[1]; [14]
  promoter activity interaction Z-score: 1.12 ± 0.15
[1]; [15]
  promoter activity interaction Z-score: -0.142 ± 0.44
[1]; [16]
  promoter activity interaction Z-score: 0.715 ± 0.67
[1]; [17]
  promoter activity interaction Z-score: 0.586 ± 0.056
[1]; [18]
  promoter activity interaction Z-score: 0.685 ± 1.6
[1]; [19]
  promoter activity interaction Z-score: 0.64 ± 1.7
[2]; [4]
  promoter activity interaction Z-score: 0.269 ± 0.16
[2]; [5]
  promoter activity interaction Z-score: -0.245 ± 0.04
[2]; [6]
  promoter activity interaction Z-score: 0.0739 ± 0.0036
[2]; [7]
  promoter activity interaction Z-score: -0.185 ± 0.069
[2]; [8]
  promoter activity interaction Z-score: 0.291 ± 0.56
[2]; [9]
  promoter activity interaction Z-score: 0.0029 ± 0.014
[2]; [10]
  promoter activity interaction Z-score: -0.102 ± 0.055
[2]; [11]
  promoter activity interaction Z-score: 0.203 ± 0.098
[2]; [12]
  promoter activity interaction Z-score: 0.499 ± 0.44
[2]; [13]
  promoter activity interaction Z-score: -0.0485 ± 0.1
[2]; [14]
  promoter activity interaction Z-score: 0.0791 ± 0.26
[2]; [15]
  promoter activity interaction Z-score: -0.114 ± 0.015
[2]; [16]
  promoter activity interaction Z-score: 0.538 ± 0.72
[2]; [17]
  promoter activity interaction Z-score: 0.583 ± 0.97
[2]; [18]
  promoter activity interaction Z-score: 0.542 ± 0.91
[2]; [19]
  promoter activity interaction Z-score: 0.336 ± 0.25
[3]; [4]
  promoter activity interaction Z-score: -0.706 ± 0.049
[3]; [5]
  promoter activity interaction Z-score: -0.479 ± 0.52
[3]; [6]
  promoter activity interaction Z-score: -0.423 ± 0.84
[3]; [7]
  promoter activity interaction Z-score: -0.991 ± 0.75
[3]; [8]
  promoter activity interaction Z-score: 0.000824 ± 0.27
[3]; [9]
  promoter activity interaction Z-score: -0.0931 ± 0.19
[3]; [10]
  promoter activity interaction Z-score: -0.00328 ± 1.2
[3]; [11]
  promoter activity interaction Z-score: 0.557 ± 0.39
[3]; [12]
  promoter activity interaction Z-score: -0.22 ± 0.98
[3]; [13]
  promoter activity interaction Z-score: -0.201 ± 0.28
[3]; [14]
  promoter activity interaction Z-score: 0.646 ± 0.087
[3]; [15]
  promoter activity interaction Z-score: -0.226 ± 0.84
[3]; [16]
  promoter activity interaction Z-score: -0.114 ± 0.25
[3]; [17]
  promoter activity interaction Z-score: 0.0123 ± 0.63
[3]; [18]
  promoter activity interaction Z-score: 0.966 ± 0.27
[3]; [19]
  promoter activity interaction Z-score: 0.526 ± 0.79

— the supplement of paper PMC12282887
